Source: PubChem BioAssay AID633 (Emory University Molecular Libraries Screening Center, 2007)
Among all 86,000 compounds or so, about 1,100 (1.3%) were called active.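 The calls were made as follows: active = compounds whose percent inhibition of the receptor-coactivator binding signal exceeds about 50% in the single-dose screen (limit read from the data); inactive = the rest.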 The sample as a whole holds a higher share of actives than the screen did.

biological target: Estrogen receptor beta (Homo sapiens) (UniProt Q92731); assay: blockers of coactivator peptide binding to ERβ – biochemical, TR-FRET, ERβ LBD, SRC-1 peptide, primary screen (AID 633); settings: TR-FRET ER-beta LBD / SRC1-Cy5 peptide binding; at 25.6 µM; active compounds read high; receptor agonist-loaded with 1 µM estradiol;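 also: 0% = receptor plus peptide wells without compound and 100% = peptide-only wells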
Sequence (Q92731 whole entry, looked up, the tested form may be a part): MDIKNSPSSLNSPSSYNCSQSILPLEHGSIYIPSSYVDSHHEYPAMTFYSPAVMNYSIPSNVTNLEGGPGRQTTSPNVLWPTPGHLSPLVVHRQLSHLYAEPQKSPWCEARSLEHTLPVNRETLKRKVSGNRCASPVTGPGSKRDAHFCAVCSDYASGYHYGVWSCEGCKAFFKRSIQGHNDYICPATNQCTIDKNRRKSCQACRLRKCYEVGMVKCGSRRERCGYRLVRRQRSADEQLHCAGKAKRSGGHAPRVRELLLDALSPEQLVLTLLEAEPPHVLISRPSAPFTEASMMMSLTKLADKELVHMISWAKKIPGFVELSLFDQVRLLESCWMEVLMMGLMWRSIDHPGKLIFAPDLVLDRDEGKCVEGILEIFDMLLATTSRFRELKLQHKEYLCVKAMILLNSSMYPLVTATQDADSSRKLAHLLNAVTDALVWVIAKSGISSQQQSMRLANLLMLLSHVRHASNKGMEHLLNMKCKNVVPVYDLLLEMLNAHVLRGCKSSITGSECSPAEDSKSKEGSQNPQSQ

Row | SMILES | inhibition
1 | CCN1CCN(C(c2cccnc2)c2cc(Cl)c3cccnc3c2O)CC1 (configuration not stated) | 72.4% [fluorescence artefact?] (active)
2 | O=C(CN(c1ccccc1)S(=O)(=O)c1ccc(Cl)cc1)Nc1ccccc1C(=O)N1CCCC1 | -2.12% (inactive)
3 | C=CCn1c(SCC(=O)/C(C#N)=C(\C)N)nc2sc(C)c(C)c2c1=O | 16.2% (inactive)
4 | COc1ccc(-c2cn3ccsc3n2)cc1 | 68% (active)
5 | CCCCCCNC(=O)CSc1nccn1Cc1ccccc1 | -2.58% (inactive)
6 | COc1cc(S(=O)(=O)N(Cc2cccs2)C2CC2)ccc1-n1cnnn1 | -25.2% (inactive)
7 | Cc1ccc(OCC(=O)Nc2ccc(-c3nnc(-c4ccco4)o3)cc2)cc1 | 63.5% [fluorescence artefact?] (active)
8 | COc1ccc(C(C#N)Nc2ccccc2C)cc1 (configuration not stated) | -1.62% (inactive)
9 | Cc1nnc(SC(C)C(=O)Nc2ccc(S(=O)(=O)NC3CCCCC3)cc2)s1 (configuration not stated) | 17.8% (inactive)
10 | Cc1ccc(Cn2c(C)nc3c(c2=O)c2nc4ccccc4nc2n3Cc2ccco2)cc1 | 36% (inactive)
11 | CC(C)CNC(=O)CC(c1ccccc1)c1c(O)ccc2ccccc12 (configuration not stated) | -3.69% (inactive)
12 | Cc1ccc2nc(S(=O)(=O)O)[nH]c2c1 | 3.08% (inactive)
13 | CC(C)c1nc2ccc(C(=O)O)cc2[nH]1 | 14.7% (inactive)
14 | COc1ccc(-c2noc(-c3ccc(C)cc3)n2)cc1 | -3.86% (inactive)
15 | Oc1ccc(-c2csc(Nc3cccnc3)n2)cc1 | 2.46% (inactive)
16 | Cc1c(Br)cc(C(=O)N2CCCCCC2)c(C)c1C | -18.4% (inactive)
17 | O=C(CN1CCCCCC1)N1c2ccccc2Sc2ccc(C(F)(F)F)cc21 | -7.5% (inactive)
18 | Cc1ccc2c(c1)N(CC(=O)N(Cc1ccccn1)Cc1ccco1)C(=O)C(C(C)C)O2 (configuration not stated) | 1.63% (inactive)
19 | c1ccc2[nH]c(NCCN3CCOCC3)nc2c1 | -3.02% (inactive)
20 | CCN(CC)CCn1c2ccc(Cl)cc2c2nc(C)sc21 | -0.33% (inactive)
21 | CCSc1ccccc1C(=O)NCc1ccc(OC)cc1 | 15.2% (inactive)
22 | C1=C(N2CCOCC2)/C(=C/c2nc3ccccc3[nH]2)CC1 | 72.1% (active)
23 | Cn1nnnc1SCC(=O)Nc1ccccc1C(=O)NC1CC1 | -5.32% (inactive)

Row | SMILES | inhibition
24 | O=C(NCc1ccco1)c1cnn2c(C(F)(F)F)cc(-c3ccco3)nc12 | 5.47% (inactive)
25 | CCOc1ccc(-c2nnc(-c3ccco3)o2)cc1 | -5.81% (inactive)
26 | Cc1ccc(Cc2cncc(O)c2)cc1S(=O)(=O)O | 54.6% (active)
27 | C=CCn1c(SCc2c(C(=O)OC)sc(N)c2C(=O)OC)nnc1-c1ccc(Cl)cc1 | -3.96% (inactive)
28 | CCNCc1cc2cc(C)ccc2[nH]c1=O | -8.3% (inactive)
29 | COc1ccc(Cc2nnc(NS(=O)(=O)Cc3ccccc3)s2)cc1 | 39.9% (inactive)
30 | COc1ccc(N2C(=O)C3CCCN3C2c2cc(OC)c(OC)cc2OC)cc1 (configuration not stated) | 98.9% [fluorescence artefact?] (active)
31 | CC(=O)Nc1ccc(S(=O)(=O)N2CCN(C(=O)c3ccccc3F)CC2)cc1 | -9.27% (inactive)
32 | CCN(CC)CC(=O)c1c[nH]c2ccc(OC)cc12 | -8.33% (inactive)
33 | O=C(Nc1nccs1)c1cc(S(=O)(=O)N2CCOCC2)c(Cl)cc1Cl | -7.67% (inactive)
34 | Oc1ccc(CNc2ccccc2O)cc1 | 52.5% [fluorescence artefact?] (active)
35 | CC(C)CC(N=C1NC(C)(C)Cc2ccccc21)C(=O)O (configuration not stated) | -1.78% (inactive)
36 | N#CC1=C(N)Oc2c(sc3ccccc23)C1c1ccco1 (configuration not stated) | 51.7% [fluorescence artefact?] (active)
37 | COc1ccc(Cl)cc1C(=O)Nc1ccc(N(C)C(C)=O)cc1 | 3.01% (inactive)
38 | O=C(NCc1cccnc1)Nc1ccccc1F | -19.3% (inactive)
39 | Cc1ccc(-n2ccc(=O)c(C(=O)O)n2)cc1 | -4.61% (inactive)
40 | CCNC(=O)NC(=O)C(C)OC(=O)c1cc(S(=O)(=O)N2CCCCCC2)ccc1OC (configuration not stated) | -4.07% (inactive)
41 | CCOC(=O)N1CCN(C(=O)c2cc3c(ccc4ccccc43)oc2=O)CC1 | 23.4% (inactive)
42 | Cc1coc2c(O)cc3c(c12)OC1(N2CCCCC2)C(=O)NCCCC31 (configuration not stated) | 60.9% [fluorescence artefact?] (active)
43 | CS(=O)(=O)c1ccc2c(c1)SC1=NC(=O)/C(=C/c3ccco3)C(=N)N12 | 79% [fluorescence artefact?] (active)
44 | O=C(Oc1ccccc1C(=S)N1CCCCC1)c1cc([N+](=O)[O-])cc([N+](=O)[O-])c1 | -10.5% (inactive)
45 | CCOC(=O)N1CCN(C(=O)CSc2ccc(Cl)cc2)CC1 | -0.13% (inactive)
46 | CCOC(=O)Cc1csc(NC(=O)CSc2nc(C)cc(=O)[nH]2)n1 | 1.35% (inactive)

Row | SMILES | inhibition
47 | Cc1ccc(/C=N/NC(=O)Cn2nc(C)c(Br)c2C)o1 | -11.6% (inactive)
48 | CCOC(=O)N1CCN(C(c2cccnc2)c2ccc3cccnc3c2O)CC1 (configuration not stated) | 58% [fluorescence artefact?] (active)
49 | CN(c1ccc(C(=O)NCc2ccccn2)cc1)S(C)(=O)=O | -12.6% (inactive)
50 | CCOC(=O)C1CSC(CC(=O)Nc2ccc(OCC)cc2)C(=O)N1 (configuration not stated) | -12.7% (inactive)
51 | Cc1ccc(-n2c(SCC(=O)NCc3ccc4c(c3)OCO4)nnc2-c2cccnc2)c(C)c1 | -8.68% (inactive)
52 | Cc1cc2nc(SCCN3CCOCC3)[nH]c2cc1C | -13.7% (inactive)
53 | Cc1nc2ccc(C(=O)O)cc2[nH]1 | 56.8% (active)
54 | Cn1ccs/c1=N\S(=O)(=O)c1ccc(C(C)(C)C)cc1 | 0.33% (inactive)
55 | COC(=O)c1cccc(N(C(=O)c2ccco2)C(C(=O)NC2CCCC2)c2ccco2)c1 (configuration not stated) | -14.4% (inactive)
56 | Cc1nn(C)cc1CNC(=O)Nc1ccc(Cl)cc1 | -6.02% (inactive)
57 | N#Cc1c(NC(=O)CSc2nc3ccccc3c(=O)n2Cc2ccco2)sc2c1CCCC2 | 50.4% [fluorescence artefact?] (active)
58 | CCCc1noc2c1/C(=N\O)CCC2 | 1.64% (inactive)
59 | CCC(=O)NC(Nc1nc2ccc(C)cc2s1)(C(=O)OC)C(F)(F)F (configuration not stated) | 9.59% (inactive)
60 | Cc1[nH]n(-c2cccc(Cl)c2)c(=O)c1/C=N/n1c(C)nc2ccccc2c1=O | -3.58% (inactive)
61 | Oc1c(CN2CCN(c3ccc(F)cc3)CC2)cc(Cl)c2cccnc12 | 1.3% (inactive)
62 | Cc1ccc(NC(=S)NC(NC(=O)Cc2cccc3ccccc23)C(Cl)(Cl)Cl)cc1 (configuration not stated) | 40.2% (inactive)
63 | Cn1c(C(=O)OC(C(=O)NC2CCCCC2)c2ccccn2)cc2sccc21 (configuration not stated) | -0.81% (inactive)
64 | Cc1cccc(C(=O)N2CCCN(C(=O)c3cccc(C)c3)CC2)c1 | -0.48% (inactive)
65 | CC(=O)C1=C(C)NC(=O)NC1c1cc(Br)ccc1OCC#N (configuration not stated) | -0.75% (inactive)
66 | O=C(Nc1ccccc1)c1ccc2c(c1)OCO2 | 35.7% (inactive)
67 | CC(=O)NC1(c2cccc(F)c2)CCN(CC(=O)NC(C)C)CC1 | -7.62% (inactive)
68 | CCN(c1ccccc1)S(=O)(=O)c1ccc(NC(=O)C(C)(C)C)cc1 | 14.4% (inactive)
69 | CCC(C(=O)NCc1ccc(OC)cc1)n1nc(C)n2c(cc3occc32)c1=O (configuration not stated) | -7.78% (inactive)

Row | SMILES | inhibition
70 | COC(=O)CSc1nc2c(c(C3CC=CCC3)c1C#N)CCC2 (configuration not stated) | -2.54% (inactive)
71 | C=CCn1c(SCCOc2ccc(OC)cc2)nnc1C(NC(=O)c1ccc(OC)cc1)C(C)C (configuration not stated) | 6.7% (inactive)
72 | COC(=O)c1[nH]c2cccc(C)c2c1NC(=O)CN1CCCc2ccccc21 | 34.3% (inactive)
73 | O=C(CSc1nnnn1-c1ccccc1)NCc1ccco1 | 17.8% (inactive)
74 | COC(=O)c1cccc(NC(=O)CSc2nc(C)cc(=O)[nH]2)c1 | 50.1% [fluorescence artefact?] (active)
75 | O=C(COC(=O)CCC(=O)c1cccs1)NCc1ccco1 | 51.1% [fluorescence artefact?] (active)
76 | CCC(c1nnnn1C(C)(C)C)N(Cc1cc2cccc(C)c2n2nnnc12)C1CCCC1 (configuration not stated) | 1.68% (inactive)
77 | COc1ccc(CCNS(=O)(=O)c2ccc(Cl)s2)cc1OC | -8.93% (inactive)
78 | CC(C)C1N=C2c3ccccc3N=C(SCC(=O)c3ccc(O)c(O)c3)N2C1=O (configuration not stated) | 52.4% [fluorescence artefact?] (active)
79 | CC(C)n1c(-c2cccs2)nc2ccccc21 | -10.4% (inactive)
80 | O=C(NCc1ccccn1)c1cc2ccccc2oc1=O | -2.55% (inactive)
81 | O=C(CCCn1c(SCC(=O)c2ccccc2)nc2ccccc2c1=O)NCC1CCCO1 (configuration not stated) | -2.4% (inactive)
82 | O=C(NCc1cn2ccsc2n1)Nc1ccc(Cl)cc1 | -3.46% (inactive)
83 | CCCCNC(=O)c1c[nH]c2ccc(S(=O)(=O)Nc3ccc(OCC)cc3)cc2c1=O | 29.9% (inactive)
84 | O/N=C1\CC2(Cc3nonc31)OCCO2 | 23% (inactive)
85 | CS(=O)(=O)N(CC(=O)NCc1ccco1)c1ccc2c(c1)OCO2 | 44.3% (inactive)
86 | COc1cccc(-c2nn(C)c3sc(C(=O)N4CCN(c5ccccc5)CC4)cc23)c1 | 10.8% (inactive)
87 | CC1=C(C(=O)Nc2ccccc2)C(c2ccco2)C(C#N)=C(SCC(N)=O)N1 (configuration not stated) | -2.8% (inactive)
88 | COc1ccc2[nH]c3ccc(OC)cc3c2c1 | 1.96% (inactive)
89 | COc1cc(OC)c(C(=O)Nc2ccc(N(C)C)cc2)cc1OC | 97.4% [fluorescence artefact?] (active)
90 | O=C(COc1ccc(S(=O)(=O)NCc2ccccc2)cc1)N1CCOCC1 | -22.9% (inactive)
91 | Cc1ccc(CNC(=O)CN2CCN(Cc3ccc(Cl)cc3)C2=O)cc1 | 52.1% [fluorescence artefact?] (active)
92 | COc1cc(C2CC(=O)c3cnc(NC(C)=O)nc3C2)cc(OC)c1OC (configuration not stated) | -3.76% (inactive)
